In all, about 5,500 compounds went through this assay and about 2,000 (36%) were called active. Inconclusive results (about 18%) are left out. No stated cut-off is given here; in the data, active means normalized growth mostly below about 0.91 (no sharp cut-off); inconclusive means no clear call, values can overlap the other calls; inactive means mostly above about 0.92. The list shows a part of the results.
Assay: chemical genetic growth profiling, strain panel (AID 1159580);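 further: tested at 20 µM; growth read once vehicle control cultures reached saturation at 30 °C; 1 = growth at the plate median or of vehicle wells; lower values mean less growth of the strain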
Conditions: growth OD

Measured: normalized growth

CC(=O)O[C@H]1C[C@@H](OC(C)=O)C(C)(C)C2CC(=O)[C@]3(C)C(CC[C@@]4(C)[C@H](c5ccoc5)OC(=O)[C@H]5O[C@]543)[C@]21C (some centres not stated)
inactive: S. cerevisiae deletion strains, locus YJR075W, strain HOC1, hits give low values 1.01 | S. cerevisiae deletion strains, locus YKL009W, strain mrt4, hits give low values 0.974 | S. cerevisiae deletion strains, locus YKL068W, hits give low values 1.01 | S. cerevisiae deletion strains, locus YKL085W, strain MDH1 (second series), hits give low values 1.01 | S. cerevisiae deletion strains, locus YKL085W, strain MDH1, hits give low values 1.01 | S. cerevisiae deletion strains, locus YKL160W, strain elf1, hits give low values 0.998 | S. cerevisiae deletion strains, locus YKL190W, strain CNB1, hits give low values 0.998 | S. cerevisiae deletion strains, locus YKR001C, strain vps1, hits give low values 1.03 | S. cerevisiae deletion strains, locus YKR026C, strain gcn3, hits give low values 0.993 | S. cerevisiae deletion strains, locus YKR091W, strain srl3, hits give low values 0.991 | S. cerevisiae deletion strains, locus YLL001W, strain dnm1, hits give low values 0.99 | S. cerevisiae deletion strains, locus YLL026W, hits give low values 0.996 | S. cerevisiae deletion strains, locus YLL041C, strain sdh2, hits give low values 0.982 | S. cerevisiae deletion strains, locus YLR027C, strain aat2, hits give low values 0.988 | S. cerevisiae deletion strains, locus YLR039C, strain RIC1, hits give low values 1 | S. cerevisiae deletion strains, locus YLR058C, strain SHM2, hits give low values 1.01 | S. cerevisiae deletion strains, locus YLR102C, strain apc9, hits give low values 1 | S. cerevisiae deletion strains, locus YLR113W, strain HOG1, hits give low values 1.01 | S. cerevisiae deletion strains, locus YLR221C, strain rsa3, hits give low values 1 | S. cerevisiae deletion strains, locus YLR258W, strain gsy2, hits give low values 1 | S. cerevisiae deletion strains, locus YLR262C, strain YPT6 (second series), hits give low values 0.982 | S. cerevisiae deletion strains, locus YLR262C, strain YPT6, hits give low values 1.07 | S. cerevisiae deletion strains, locus YLR268W, strain sec22, hits give low values 0.998 | S. cerevisiae deletion strains, locus YLR320W, strain mms22, hits give low values 1.01 | S. cerevisiae deletion strains, locus YLR342W, strain FKS1 (second series), hits give low values 1.01 | S. cerevisiae deletion strains, locus YLR342W, strain FKS1, hits give low values 0.994 | S. cerevisiae deletion strains, locus YLR357W, strain rsc2, hits give low values 0.989 | S. cerevisiae deletion strains, locus YLR370C, strain arc18, hits give low values 0.998 | S. cerevisiae deletion strains, locus YLR371W, strain rom2, hits give low values 0.985 | S. cerevisiae deletion strains, locus YLR384C, strain iki3, hits give low values 0.984 | S. cerevisiae deletion strains, locus YLR418C, strain cdc73, hits give low values 1.03 | S. cerevisiae deletion strains, locus YML016C, strain PPZ1, hits give low values 0.996 | S. cerevisiae deletion strains, locus YML032C, strain rad52, hits give low values 1.01 | S. cerevisiae deletion strains, locus YML120C, strain ndi1, hits give low values 0.99 | S. cerevisiae deletion strains, locus YML124C, strain tub3, hits give low values 1 | S. cerevisiae deletion strains, locus YMR058W, strain fet3, hits give low values 0.978 | S. cerevisiae deletion strains, locus YMR078C, strain ctf18, hits give low values 0.996 | S. cerevisiae deletion strains, locus YMR125W, strain sto1, hits give low values 0.98 | S. cerevisiae deletion strains, locus YMR129W, hits give low values 0.994 | S. cerevisiae deletion strains, locus YMR205C, strain PFK2, hits give low values 0.992 | S. cerevisiae deletion strains, locus YMR223W, strain ubp8, hits give low values 1.01 | S. cerevisiae deletion strains, locus YMR231W, strain pep5, hits give low values 0.978 | S. cerevisiae deletion strains, locus YMR263W, strain SAP30, hits give low values 1.02 | S. cerevisiae deletion strains, locus YMR307W, strain GAS1, hits give low values 1.03 | S. cerevisiae deletion strains, locus YNL067W, strain RPL9B, hits give low values 1.03 | S. cerevisiae deletion strains, locus YNL071W, strain lat1, hits give low values 0.992 | S. cerevisiae deletion strains, locus YNL128W, strain TEP1, hits give low values 0.988 | S. cerevisiae deletion strains, locus YNL153C, strain GIM3, hits give low values 1.02 | S. cerevisiae deletion strains, locus YNL183C, strain NPR1, hits give low values 0.941 | S. cerevisiae deletion strains, locus YNL209W, strain ssb2, hits give low values 0.987 | S. cerevisiae deletion strains, locus YNL233W, strain BNI4, hits give low values 1.02 | S. cerevisiae deletion strains, locus YNL248C, strain rpa49, hits give low values 0.981 | S. cerevisiae deletion strains, locus YNL250W, strain rad50, hits give low values 1.03 | S. cerevisiae deletion strains, locus YNL271C, strain bni1, hits give low values 1 | S. cerevisiae deletion strains, locus YNL298W, strain CLA4, hits give low values 1.02 | S. cerevisiae deletion strains, locus YNL307C, strain MCK1, hits give low values 1.02 | S. cerevisiae deletion strains, locus YNL322C, strain KRE1 (second series), hits give low values 0.994 | S. cerevisiae deletion strains, locus YNR049C, strain mso1, hits give low values 0.987 | S. cerevisiae deletion strains, locus YNR052C, strain pop2, hits give low values 1.02 | S. cerevisiae deletion strains, locus YOL012C, strain htz1 1 | S. cerevisiae deletion strains, locus YOL147C, strain pex11, hits give low values 1.01 | S. cerevisiae deletion strains, locus YOR001W, strain rrp6, hits give low values 0.986 | S. cerevisiae deletion strains, locus YOR061W, strain CKA2, hits give low values 0.991 | S. cerevisiae deletion strains, locus YOR069W, strain VPS5, hits give low values 1 | S. cerevisiae deletion strains, locus YOR070C, strain gyp1, hits give low values 1.01 | S. cerevisiae deletion strains, locus YOR080W, strain dia2, hits give low values 1 | S. cerevisiae deletion strains, locus YOR083W, strain WHI5, hits give low values 0.995 | S. cerevisiae deletion strains, locus YOR106W, strain vam3, hits give low values 1 | S. cerevisiae deletion strains, locus YOR136W, strain idh2, hits give low values 1.01 | S. cerevisiae deletion strains, locus YOR144C, strain elg1, hits give low values 1.01 | S. cerevisiae deletion strains, locus YOR184W, strain ser1, hits give low values 0.996 | S. cerevisiae deletion strains, locus YOR231W, strain MKK1, hits give low values 0.981 | S. cerevisiae deletion strains, locus YOR265W, strain rbl2, hits give low values 0.99 | S. cerevisiae deletion strains, locus YOR270C, strain vph1, hits give low values 0.943 | S. cerevisiae deletion strains, locus YOR290C, strain snf2, hits give low values 1 | S. cerevisiae deletion strains, locus YOR316C, strain cot1, hits give low values 1.02 | S. cerevisiae deletion strains, locus YPL051W, strain arl3, hits give low values 1.03 | S. cerevisiae deletion strains, locus YPL078C, strain atp4, hits give low values 0.989 | S. cerevisiae deletion strains, locus YPL106C, strain sse1, hits give low values 1 | S. cerevisiae deletion strains, locus YPL240C, strain hsp82, hits give low values 0.995 | S. cerevisiae deletion strains, locus YPL256C, strain CLN2, hits give low values 0.968 | S. cerevisiae deletion strains, locus YPR119W, strain clb2, hits give low values 1.01 | S. cerevisiae deletion strains, locus YPR141C, strain kar3, hits give low values 1 | S. cerevisiae deletion strains, locus YPR163C, strain tif3, hits give low values 1.01 | S. cerevisiae deletion strains, locus YPR167C, strain met16, hits give low values 1 | S. cerevisiae deletion strains, strain wtn01, hits give low values 0.984 | S. cerevisiae strains, strain wild type, hits give low values 0.991

From PubChem BioAssay AID1159580 (chemical genetic matrix, 2015)
